# In all, about 48,000 compounds went through this assay and about 13,000 (27%) showed an effect of 50% or more. The list shows a part of the results.
# System: Wolbachia pipientis
# Test: Anti-Wolbachia Cell-Based Screen
# Format: functional
# Design: scale not given: in the data most compounds retested in dose-response had high values
# Settings: 5 µM
row,Structure (SMILES),Percent Effect [%]
1,CNS(=O)(=O)CC(=O)NC(C)Cc1ccc(Br)cc1 (stereo not given),-6.603
2,CC(C)(O)c1cn(C[C@H]2C[C@@H]3CCN2C[C@@H]3C(=O)N2CCOCC2)nn1,-10.14
3,CCCNC(=O)c1cn(C(C)(C)C)c2ncccc12,115.3
4,Cc1nc(CN2CCN(C(=O)COc3c(C)ccc(C)c3C)CC2)no1,0.1735
5,O=C(O)C(F)(F)F.O=C(O)C(F)(F)F.O=C(O)C(F)(F)F.c1ccc(CN2CCCC3(CCN(Cc4cccs4)C3)C2)nc1 (stereo not given),118.7
6,Cc1nc(C2(NCc3cccc(F)c3F)CCCCC2)no1,-2.659
7,Cl.O=C(C1CCC1)N1CCC2(CCNCC2)C1,-22.91
8,Cn1ccnc1NC[C@@H]1CCC[C@@H]2CN(Cc3cccnc3)C[C@@H]21.O=C(O)C(F)(F)F,109.4
9,CN(C)c1nccc(N2CCO[C@H]3CN(Cc4ccco4)C[C@H]32)n1,68.55
10,COCCO[C@@H]1C[C@H]2CN(C(=O)c3cccnc3)CCN2C1,-1.303
11,Cc1nc(CN2CCOCC3(CCN(c4ncccn4)C3)C2)cs1.O=C(O)C(F)(F)F.O=C(O)C(F)(F)F (stereo not given),-16.84
12,CCC(O)CN1CCN(C(=O)Cc2c(C)nc(C)[nH]c2=O)CC1 (stereo not given),-7.478
13,CCN(CC)CCN1CCO[C@H]2[C@@H](OCc3ccccn3)CC[C@@H]21,-0.06843
14,Cn1cc(CN2CC[C@H]3[C@H]2CC(=O)N3Cc2ccncc2)cn1,97.58
15,c1ccc(CNc2ncc(CN3CC[C@H]4CC[C@@H](C3)N4)cn2)cc1,-14.93
16,CCO[C@@H]1CC[C@H]2[C@H]1OCCN2Cc1ccoc1.O=C(O)C(F)(F)F,96.95
17,CCc1noc(CC)c1CC(=O)N1CCN(C(C#N)C(C)C)CC1 (stereo not given),-3.422
18,O=C(c1cc(F)cc(F)c1)N1C[C@H]2CNC[C@H]2C1,-1.943
19,Cc1cccc(-c2ncc(CNC(C)Cc3ccncc3)cn2)c1 (stereo not given),-2.738
20,Cc1cccc2cc(CN3CCCN4CCC[C@H]4C3)c(=O)[nH]c12,-11.16
21,Fc1ccc(CN2C[C@@H](OCc3ccccn3)[C@H]3COC[C@H]32)cc1.O=C(O)C(F)(F)F.O=C(O)C(F)(F)F,103
22,Cc1cnc(N2CCN3C[C@H](OCc4ccccn4)C[C@H]3C2)nc1.O=C(O)C(F)(F)F.O=C(O)C(F)(F)F,0.855

row,Structure (SMILES),Percent Effect [%]
1,CN(CCOCC1CC1)C(=O)Nc1ccc(C#N)c(Cl)c1,80.92
2,O=C(NC[C@]12COC[C@H]1CN(Cc1ccncc1)C2)c1ccno1.O=C(O)C(F)(F)F.O=C(O)C(F)(F)F,-6.901
3,CN1CCN(S(=O)(=O)c2ccccc2)Cc2cccnc21.O=C(O)C(F)(F)F,87.5
4,OCC1N(Cc2ccco2)[C@H]2CC[C@]1(O)CC2 (stereo not given in full),109.9
5,CCC(C(=O)N1CCCSCC1)N1CCCC1=O (stereo not given),0.6755
6,CCOc1ccc(C2SCC(=O)Nc3c2c(=O)[nH]n3C(CC)CC)cc1 (stereo not given),117.7
7,CCn1ccnc1CN1CCCN(C(=O)Cc2ccc(C)nc2)CC1,-2.19
8,CCCn1nc(C)c(-c2cncn2CC2(N(C)C)CCC(C)CC2)c1C (stereo not given),117
9,CC(C)N(C)Cc1cncc2c1CCN(CC(=O)N(C)C)C2.Cl.Cl.Cl,105.8
10,Cl.O=C(C1CC=CC1)N1CCC2(CC1)CNCCO2,-11.15
11,COc1ncccc1CN1C[C@@H]2OCCN(CCN(C)C)[C@@H]2C1.O=C(O)C(F)(F)F.O=C(O)C(F)(F)F.O=C(O)C(F)(F)F,17.28
12,COC(=O)CNC(=O)c1cn(Cc2ccccc2F)nn1,4.551
13,CNC(=O)CN1CCO[C@H]2CN(C(=O)c3ccncc3F)C[C@H]21.O=C(O)C(F)(F)F,-18.06
14,COc1cc(C2SCC(=O)Nc3ccsc32)cc(OC)c1OC (stereo not given),-0.744
15,CC(C)OC(=O)N1C[C@H]2CC[C@@H]1CN(Cc1cccnc1)C2,-10.82
16,Cc1csc(CN2CCC[C@]3(C[C@H](Oc4ccccn4)CO3)C2)n1.O=C(O)C(F)(F)F.O=C(O)C(F)(F)F,-0.2968
17,CCN1CCN(C(=O)c2cn(Cc3ccccc3)c3ncccc23)CC1,118.7
18,CNC(=O)CN1CCOCC2(CCCN(Cc3cccnc3)C2)C1.O=C(O)C(F)(F)F.O=C(O)C(F)(F)F.O=C(O)C(F)(F)F (stereo not given),-4.883
19,N#Cc1ccc(NC2CCN(c3ncccn3)CC2)cc1C(F)(F)F,-29.96
20,CCc1noc(C(C)N2CCNCC2)n1 (stereo not given),13
21,CCOC(=O)N1CCCC2(CCCNC2)C1.Cl (stereo not given),-10.87
22,CC(C)=CCN1C[C@H]2CC[C@@H]1CN(S(=O)(=O)c1cccnc1)C2,-24.05

row,Structure (SMILES),Percent Effect [%]
1,Cc1cc(CN2C[C@H]3CC[C@@H]2CN(Cc2[nH]cnc2C)C3)on1,1.495
2,COCC1CN(c2ccc(C#N)c(Cl)c2)CCO1 (stereo not given),-25.31
3,Cc1cc(CN2CC[C@H]3OCC[C@@]3(C(=O)N3CCOCC3)C2)no1,107.8
4,CC[C@H]1CN2CC[C@H]1C[C@@H]2CNCc1cccc(C#N)c1,6.24
5,CCc1ocnc1C(=O)N1CCC2(CC1)OCC(C)O2 (stereo not given),-17.17
6,COCCn1c(C(=O)NC(C(N)=O)C(C)C)cc2ccccc21 (stereo not given),-3.087
7,Cn1cc(CN2C[C@H]3CCC[C@@H](CNc4ncccn4)[C@H]3C2)cn1.O=C(O)C(F)(F)F,111.9
8,Cc1cc(N2CCC(NC(C)Cc3ccsc3)CC2)nc(N)n1 (stereo not given),-1.435
9,CC(=O)N1CCC2(CN(CC3CCCC3)C2)C1.O=C(O)C(F)(F)F,-16.93
10,Cc1nnc([C@@H]2C[C@H]3CN(C4CCC4)C[C@H]3O2)[nH]1.O=C(O)C(F)(F)F,6.797
11,COC(=O)c1ccc(C2SCC(=O)Nc3ccsc32)cc1 (stereo not given),-2.415
12,O=C(O)C(F)(F)F.O=C1[C@H]2CN(Cc3ccc(F)cc3)C[C@H]2CN1c1cncnc1,-0.4188
13,Cc1ccccc1CC(=O)N1CCN(C2CCOC2=O)CC1 (stereo not given),5.646
14,CCCN(CC)c1cc(C2CCNCC2)nc(C)n1,112.1
15,Cc1ccc2c(c1)C1(CCNCC1)CC2NC1CC1.Cl.Cl (stereo not given),133.8
16,Cc1cccc(CN2C(=O)C[C@@H]3[C@@H]2CCN3Cc2ccsc2)n1.O=C(O)C(F)(F)F.O=C(O)C(F)(F)F,96.12
17,CCCN1CC[C@@H]2OC[C@H](C(=O)Nc3cccnc3)C[C@@H]2C1.O=C(O)C(F)(F)F.O=C(O)C(F)(F)F,103.7
18,O=C(c1cn(Cc2ccccc2)c2ncccc12)N1CCOCC1,115.6
19,O=C(c1ccc(C2CCCN2)s1)N1CCN2CCC1CC2 (stereo not given),11.12
20,Cc1ccc2c(n1)N(C)CCN(CCN1CCCC1)C2.O=C(O)C(F)(F)F.O=C(O)C(F)(F)F.O=C(O)C(F)(F)F,31.59
21,CC(C)n1[nH]c(=O)c2c1NC(=O)CSC2c1ccc(OCC(N)=O)cc1 (stereo not given),116.2
22,CCS(=O)(=O)N[C@@H]1CN(Cc2cc(C)on2)C[C@@H]2CCCO[C@@H]21.O=C(O)C(F)(F)F,-1.229

row,Structure (SMILES),Percent Effect [%]
1,O=C(C1CCCC1)N1CCO[C@@H]2CNC[C@@H]21,-1.725
2,O=C(O)C(F)(F)F.O=C([C@@H]1C[C@@H]2CCN(Cc3ccccn3)C[C@H]2O1)N1CCCO1,-15.19
3,CCOCCN1C[C@H](C(=O)Nc2cccnc2)[C@@H]2CCO[C@@H]2C1.O=C(O)C(F)(F)F.O=C(O)C(F)(F)F,4.673
4,CCCN1CCN(C(=O)c2cncnc2C)[C@H]2CS(=O)(=O)C[C@H]21,18.46
5,O=S(=O)(NC[C@H]1C[C@@H]2CCN1C[C@@H]2CN1CCOCC1)c1ccccc1,-10.01
6,Cc1nc(CN2CCOC3(CCCC3)C2)oc1C,98.63
7,Cc1noc([C@]23COC[C@H]2CN(C(C)C)C3)n1.O=C(O)C(F)(F)F,-9.217
8,COc1ncccc1CN1CC[C@H]2O[C@@H](c3nnc(C)o3)CC[C@H]21,-10.73
9,O=C(O)C(F)(F)F.O=C(O)C(F)(F)F.O=C(O)C(F)(F)F.c1cncc(CN2CCO[C@@H]3CN(Cc4ccoc4)CC[C@@H]3C2)c1,-22.75
10,Fc1cnc(N2CCOCC3(CCCNC3)C2)nc1 (stereo not given),-3.763
11,CCCN1CCN(C(=O)c2ccc(Cl)cn2)[C@H]2CS(=O)(=O)C[C@H]21,7.172
12,Cc1cc(C)c(CNc2ncnc3ccccc23)c(=O)[nH]1,14.2
13,O=C(Cc1ccc(-n2cccn2)cc1)N1CCN2CCCCC2C1 (stereo not given),0.2002
14,Cc1cc(N2CCC(NC(C)Cc3ccsc3)CC2)nc(C)n1 (stereo not given),1.122
15,CO[C@H]1CN(Cc2ccc(C)o2)[C@@H]2CCCO[C@H]12.O=C(O)C(F)(F)F,-4.054
16,O=C(C1CCCC1)N1CCC2(CC1)OCCO2,-31.13
17,COc1ccc(CCN)cc1-c1ccc(C(N)=O)cc1,-8.06
18,CNC(=O)[C@H]1C[C@@H]2CN(c3cc(OC)ncn3)C[C@@H]2N1C(C)C,-9.424
19,COc1ccccc1CC(=O)N1CCN(Cc2ccco2)C[C@@H]1C,136.4

# — ChEMBL document CHEMBL3988442, “University of Dundee, Small-Polar-MMV Screening Library” (2021)
